These results are taken from the antibiotic and cytotoxicity screens of Wong et al. (2023).

SMILES strings stand for the structures. Among all 39,000 compounds or so, about 3,300 (8.5%) were called active. This is one part of a sample in which actives are shown more often than they occur.

The subject of this assay is HepG2. The assay is described as follows: cytotoxicity call (relative viability < 0.9). The settings on record: 10 µM.
In the case of `CC(C)NC(=O)[C@H]1CCS(=O)(=O)[C@H]2CNC[C@@H]12`, the cytotoxicity call was “inactive”. In the case of `CC(C)(O)/C=C/C(=O)[C@](C)(O)[C@H]1[C@H](O)C[C@@]2(C)[C@H]3CC=C4[C@@H](CC(=O)C(=O)C4(C)C)[C@]3(C)C(=O)C[C@]12C` it was “active”; in that of `CO[C@H]1C[C@H](O[C@H]2CC[C@]3(C=O)[C@H]4CC[C@]5(C)[C@@H](C6=CC(=O)OC6)CC[C@]5(O)[C@@H]4CC[C@]3(O)C2)O[C@H](C)[C@H]1O`, “active”. On to `Clc1nc(N2CCNCC2)c2[nH]cnc2n1`, for which the cytotoxicity call is “inactive”. As for `O=C1NC(=S)NC(=O)C1CN1CCOCC1`, the entry is “inactive”.

`CN(C)C(=S)SSC(=S)N(C)C`: the cytotoxicity call was “active”.

For `C1CN2CN3CCN(CN1C3)C2`, the cytotoxicity call was “inactive”. Regarding `COC(=O)C[C@@H]1CC[C@@H]2NC[C@H](O)COC[C@H]2O1`, the cytotoxicity call was “inactive”.

As to `CCN1C[C@]2(C)CC[C@H](O)[C@@]34[C@@H]5C[C@H]6[C@H](O)[C@@H]5[C@](O)(C[C@@H]6OC)[C@](O)([C@@H](OC)[C@H]23)[C@@H]14`, the cytotoxicity call is “inactive”. As for `Cc1ccc2c(CCN)c(C)n(C)c2c1`, the entry is “active”. Consider `N[C@@H](Cn1oc(=O)[nH]c1=O)C(=O)O`, for which the cytotoxicity call was “inactive”. Turning to `OCC(Br)(Br)Br`, the cytotoxicity call was “inactive”. Turning to `O=C(c1ccco1)N1C[C@H]2CN[C@@H](C2)C1`, the cytotoxicity call was “inactive”. In the case of `Cn1cnc(CCN)c1` it was “inactive”. For the compound `Nc1nc(=O)c2ncn([C@H]3O[C@@H](COP(=O)(O)OP(O)(O)=S)[C@H](O)[C@@H]3O)c2[nH]1`, the cytotoxicity call was “inactive”. On to `Nc1ccc([As](=O)(O)O)cc1`, for which the cytotoxicity call is “inactive”. Take `CN1[C@@H]2CC[C@H]1CNC(=O)C2`: the cytotoxicity call was “inactive”. Regarding `C[C@@H](N)Cc1cccc(O)c1`, the cytotoxicity call is “inactive”. As for `O=C(O)[C@H]1N[C@H]2CC[C@@H]1C2`, the entry is “inactive”; as for `[N-]=[N+]=Nc1ccccc1C[C@@]1(C(=O)NCc2ccccc2)N=C(c2ccc(OCCCO)cc2)O[C@@H]1c1ccccc1N=[N+]=[N-]`, “inactive”; as for `CCCC12CNCC(C)(CNC1)C2=O`, “inactive”. In the case of `COc1cc(C(=O)O)cc(OC)c1OC` it was “inactive”; in that of `N#Cc1cnccn1`, “inactive”. `OCCN1CC2(CCN(c3nccs3)C2)C1`: the cytotoxicity call is “inactive”. For the compound `NCCc1c[nH]c2ccccc12`, the cytotoxicity call is “inactive”.

For the compound `Cl.NCC(O)c1ccc(O)cc1` (stereo not given), the cytotoxicity call was “inactive”. In the case of `CCC(N)C(O)c1ccc(O)c(O)c1.Cl` (stereo not given) it was “active”; in that of `CC12CCC3C(CC=C4CC(O)CCC43C)C1CCC2=O` (stereo not given), “inactive”. As for `O=C([O-])CCCO.[Na+]`, the entry is “inactive”; as for `CC1OC(OC2C=C3CCC4C(CCC5(C)C(c6ccc(=O)oc6)CCC45O)C3(C)CC2)C(O)C(O)C1O` (stereo not given), “active”; as for `COC(=O)[C@H]1[C@H](CO)[C@H]2Cn3c(cccc3=O)[C@@H]1N2C(=O)C1CC1`, “inactive”. In the case of `CC[C@@H](CN)c1ccccc1` it was “inactive”. `C/C(=C\[C@@H](N)C(=O)O)CP(=O)(O)O`: the cytotoxicity call is “inactive”. With `CN(CCC[C@@H](O)c1cccnc1)[NH2+][O-]`, the cytotoxicity call was “inactive”.

Take `COc1ccc(OC(=O)N(C)C[C@@H]2OCc3ccccc3-c3c(n(C)c4ccccc34)C(=O)N([C@@H](C)CO)C[C@H]2C)cc1`: the cytotoxicity call is “active”. In the case of `CC12CCC3c4ccc(OC(=O)N(CCCl)CCCl)cc4CCC3C1CCC2O` (stereo not given) it was “active”; in that of `NC[C@@H](O)c1ccc(Br)cc1`, “inactive”; in that of `C[C@H](O)[C@]12[C@@H]3CC=C[C@H]1N2CC3` (stereo not given in full), “inactive”. Regarding `COc1cc2c(c(OC)c1OC)-c1ccc(O)c(=O)cc1[C@H](N)CC2`, the cytotoxicity call was “inactive”. As for `CCS(=O)(=O)N1C[C@@H]2CCN[C@@H]2C1`, the entry is “inactive”. In the case of `CN(C)C(=O)CN1CCN(C)C(=O)[C@]12CCN(c1ncccn1)C2` it was “inactive”; in that of `CC(=O)OC1CC2C(C)(C)C(=O)C=CC2(C)C2CCC3(C)C(=CC(=O)OC3c3ccoc3)C12C` (stereo not given), “active”; in that of `Cc1ccc(C)c(C(=O)[C@H](N)CC(C)C)c1`, “inactive”. Consider `CC(=O)OC[C@]12CCC(C)=C[C@H]1O[C@@H]1[C@H](O)[C@@H](OC(C)=O)[C@@]2(C)[C@]12CO2`, for which the cytotoxicity call is “active”.

Turning to `CN[C@H]1C[C@@H](N)[C@H](O)[C@@H](O[C@@H]2O[C@H](CO)[C@H](O)[C@@H]3O[C@@]4(O[C@H]23)O[C@H]([C@@H](N)CO)[C@H](O)[C@H](O)[C@H]4O)[C@@H]1O`, the cytotoxicity call was “inactive”. Take `Cc1cccc(Cc2cnc[nH]2)c1C`: the cytotoxicity call is “inactive”. Take `CCCCS(=O)(=O)N1C[C@H]2CNC[C@@H]2C1`: the cytotoxicity call was “inactive”. Consider `[N-]=[N+]=Nc1ccc2[nH]ccc2c1`, for which the cytotoxicity call is “inactive”.

For `CO[C@@H]1C=C[C@@H]2[C@H]1N2CCO` (stereo not given in full), the cytotoxicity call was “inactive”. On to `C#CCO[C@H]1CN2CCC1CC2`, for which the cytotoxicity call is “inactive”. Take `CC1CCC2C(C)C(=O)OC3OC4(C)CCC1C32OO4` (stereo not given): the cytotoxicity call is “inactive”. In the case of `COc1cccc2c1C(=O)c1c(O)c3c(c(O)c1C2=O)C[C@@](O)(C(=O)CO)C[C@@H]3O[C@H]1C[C@H](N2CCO[C@H](OC)C2)[C@H](O)[C@H](C)O1` it was “active”; in that of `Cl.NCC(CC(=O)O)c1ccc(Cl)cc1` (racemic), “inactive”; in that of `Cc1noc(C)c1C(=O)N1C[C@@H]2CCN[C@@H]2C1`, “inactive”. As for `C1CNC[C@@H](N2CCCC2)C1`, the entry is “inactive”; as for `CC1CCC2(NC1)OC1CC3C4CCC5CC(O)CCC5(C)C4CCC3(C)C1C2C.Cl` (stereo not given), “inactive”; as for `COc1cc2c(cc1OC)C1C(=O)c3ccc4oc(C(C)C)cc4c3OC1CO2` (stereo not given), “active”. In the case of `CC1(C)CCC(C)(C)c2cc(-c3csc(CC#N)n3)ccc21` it was “inactive”; in that of `CN(C)C(=O)CN1C[C@H]2CON[C@@H]2C1`, “inactive”. Take `CC=Cc1ccc2c(c1)OCO2`: the cytotoxicity call is “inactive”.

Take `COc1cc(C2c3cc4c(cc3C(O)C3COC(=O)C23)OCO4)cc(OC)c1OC` (stereo not given): the cytotoxicity call is “active”. As for `N#Cc1cccnc1N1CCNCC1`, the entry is “inactive”; as for `CC(C)N1CCO[C@H]2CN(C(=O)N(C)C)C[C@@H]21`, “inactive”; as for `Cc1cc(C(=O)N2CC[C@H]3[C@@H]2CCN3C)no1`, “inactive”. As for `c1cnc(N2CCOC[C@@]3(CCCNC3)C2)cn1`, the entry is “inactive”; as for `CC1=NCCN=C(C)C1N1CCOCC1`, “inactive”. In the case of `CO[C@H]1[C@@H](O)[C@@H](C)O[C@H](O[C@H]2CC[C@@]3(C)[C@H]4CC[C@@]5(C)[C@@H](C6=CC(=O)OC6)CC[C@]5(O)[C@@H]4CC[C@]3(O)C2)[C@@H]1O` it was “inactive”; in that of `CCCCCCCCCCCCCCCC[N+](C)(C)C.[Br-]`, “active”. As for `O=C(NC(=O)c1c(F)cccc1F)Nc1ccc(Cl)cc1`, the cytotoxicity call was “inactive”. Turning to `CNC(=O)CN1CCOCC12CCN(c1cc(OC)ncn1)CC2`, the cytotoxicity call was “inactive”. With `CC(C)(C)[C@]1(O)C[C@@H]2OC(=O)C[C@]23C(=O)O[C@@H]2OC(=O)[C@H](O)[C@]231`, the cytotoxicity call is “inactive”.

With `CC[n+]1c(-c2ccccc2)c2cc(N)ccc2c2ccc(N)cc21.[Br-]`, the cytotoxicity call was “active”.

Take `CN1CCc2cc3c(cc2C1C1OC(=O)c2c1ccc1c2OCO1)OCO3` (stereo not given): the cytotoxicity call was “inactive”. As for `CNCC(=O)c1ccc(O)cc1`, the entry is “inactive”; as for `O=[N+]([O-])OC1COC2C(O)COC12` (stereo not given), “inactive”. In the case of `COc1ccc(CCN)cc1OC` it was “inactive”; in that of `[N-]=[N+]=NCc1ccccc1C[C@@]1(C(=O)NCCN2CCOCC2)N=C(c2ccc(OCCCO)cc2)O[C@@H]1c1ccccc1N=[N+]=[N-]`, “active”; in that of `Cc1ccc(CC2(N)CC2)cc1`, “inactive”. As for `CCOC1OC2OC3(C)CCC4C(C)CCC(C1C)C24OO3` (stereo not given), the entry is “active”; as for `c1ccc2sc(C3(N4CCCC4)CCCCC3)cc2c1`, “inactive”; as for `CN1CCN(C(=O)[C@H]2C[C@H]3CN(c4ncccn4)C[C@@H]3N2C)CC1`, “inactive”.

Turning to `NCCO.NCCO.O[AsH]O[AsH]O` (stereo not given), the cytotoxicity call was “active”.

For the compound `NCC[C@H]1COc2ccccc2O1`, the cytotoxicity call was “inactive”. Regarding `Cc1o[nH]c(=O)c1C[C@H](N)C(=O)O`, the cytotoxicity call is “inactive”. In the case of `CC(C)c1ccc2c(c1O)CCC1C3=C(CCC21C)C(=O)OC3` (stereo not given) it was “inactive”; in that of `C[As](C)SC[C@H](NC(=O)CC[C@H](N)C(=O)O)C(=O)NCC(=O)O`, “inactive”; in that of `NC(=O)C12CC(CN1)C2`, “inactive”. As for `CN1[C@@H]2CNc3ccccc3[C@@H]2[C@@H]1CO`, the entry is “inactive”; as for `CC=C(C)C(=O)OC1CC(OC(C)=O)C2(C(=O)OC)COC3C2C12COC(O)(C(=O)OC)C2C(C)(C12OC1(C)C1CC2OC2OC=CC21O)C3O` (stereo not given), “inactive”; as for `C[C@@]1(C(=O)O)[C@H]2CC[C@@H](O2)[C@@]1(C)C(=O)O`, “active”. As for `O=C(NC(=O)c1c(F)cccc1F)Nc1cc(Cl)c(OC(F)(F)[C@@H](F)C(F)(F)F)cc1Cl`, the entry is “inactive”. For the compound `CCCN1CC(CSC)CC2c3cccc4[nH]cc(c34)CC21.CS(=O)(=O)O` (stereo not given), the cytotoxicity call was “inactive”. `CC1=C[C@H]2[C@]3(O)[C@H](C=C(CO)C[C@]2(O)C1=O)[C@H]1C(C)(C)[C@@]1(O)[C@H](O)[C@@H]3C`: the cytotoxicity call is “inactive”. As for `C[C@H](O)[C@@]12[C@H]3CC=C[C@@H]1N2CC3` (stereo not given in full), the entry is “inactive”. Take `C[C@@H](O)CN1C[C@H]2C[C@@H](C1)c1cccc(=O)n1C2`: the cytotoxicity call was “inactive”. As for `c1cc2c(c(N3CCNCC3)c1)OCCO2`, the entry is “inactive”. On to `CC(C)[N+](C)(CCC(C(N)=O)(c1ccccc1)c1ccccc1)C(C)C.[I-]`, for which the cytotoxicity call was “inactive”. As to `CC(C)[C@@]1(NC(=O)[C@H]2C[C@@H]3c4cccc5[nH]cc(c45)C[C@H]3N(C)C2)O[C@@]2(O)[C@H]3CCCN3C(=O)[C@@H](Cc3ccccc3)N2C1=O`, the cytotoxicity call was “inactive”. `CN1CCC2(C)c3cc(O)ccc3N(C)C12.O=C(O)C=CC(=O)O` (stereo not given): the cytotoxicity call is “active”. Regarding `OC[C@@H]1[C@@H](O)[C@H](O)[C@H]2[C@@H](O)CCN21`, the cytotoxicity call is “inactive”.
